Results as given in ChEMBL document CHEMBL4513216, “Probing the Open Global Health Chemical Diversity Library for Multistage-Active Starting Points for Next-Generation Antimalarials” (ACS Infect Dis, 2020).
Screen size: about 69,000 compounds; about 8,600 (12%) showed an effect of 50% or more. This is one part of a sample in which strong results are shown more often than they occur.

test system: Plasmodium berghei; assay: Screen against P. berghei liver stage (PbLuc), transformed with Luciferase, at 10uM; format: functional, HepG2; settings: tested at 10 uM

SMILES	INHIBITION [%]
Cc1cccc(CC(=O)NC2CCN(C(=O)NC(C)(C)C)CC2)c1	-38.4
CCOc1ccc(NC(=O)N2CCOC(C(N)=O)C2)cc1C (stereo unspecified)	-5.08
O=C1CC2(CCN(Cc3ncc[nH]3)CC2)CN1Cc1cc(F)cc(F)c1	-6.05
C=C/C=c1\c(=C/C)oc2c(NCc3ccccc3)nc(C)nc12	68
Cc1ccccc1CC1(C(=O)O)CCCN(c2ncccn2)C1 (stereo unspecified)	8.64
Fc1cccc(Cl)c1Cn1ncnc1CSCCN1CCCC1	39.9
CC(C(=O)N1CCc2ccccc2C1)N(C)Cc1cscn1 (stereo unspecified)	32.9
CC(C)c1cc(C(=O)N2CCN(Cc3ccco3)CC2)n[nH]1	14.3
Cc1cc(C)c2c(OCC(=O)NCC(O)C(F)(F)F)nn(C)c2n1 (stereo unspecified)	-23.4
CCS(=O)(=O)N1Cc2nccn2CC(Cn2cccn2)C1 (stereo unspecified)	37.5
NC(=O)C1CN(C(=O)Nc2cc(Cl)cc(Cl)c2)CCO1 (stereo unspecified)	88.4
CCC1=N[C@@]2(CC[C@@H]3CN(C(=O)NCc4ccccc4)C[C@@H]32)C(=O)N1C	25
CCc1cc(N2CCC(N[C@@H]3CS(=O)(=O)C[C@H]3O)CC2)nc(N(C)C)n1	35.3
COc1cccc(CCCNC(=O)N2CCC(O)(C(F)(F)F)C2)c1 (stereo unspecified)	41.4
COCc1cc(N(C)Cc2ccccn2)nc(C(C)(C)C)n1	27.7
O=S(=O)(c1ccccc1)N1C[C@@H]2COC[C@]2(COCC2CC2)C1	44.2
CC(=O)N(Cc1ncc(C)o1)C1CCN(Cc2ccc(F)c(F)c2)C1 (stereo unspecified)	68.9
CO[C@H]1CNC[C@@H]1NC(=O)CCc1nc(-c2ccccc2)no1	0.426
O=C(Cc1ccc(F)cc1Cl)N[C@@H]1CCNC[C@H]1O	4.59
CCc1nc(N)sc1C(=O)N1CCCC(COc2cccc(C)c2)C1 (stereo unspecified)	-24.8
Cc1csc(CCNC(=O)C2CCN(CC(N)=O)CC2)n1	-23.5
Cn1c(C2CC2)nc2c1CCN(Cc1nc3ccccc3s1)C2	43.5
CC(=O)c1c(F)cccc1N1CCC(CS(N)(=O)=O)CC1	30.1
CCn1cc(NC(=O)NCC(O)c2ccccc2)cn1 (stereo unspecified)	-30.4

SMILES	INHIBITION [%]
CN1CCc2cc(C(=O)N(C)C)c(NCC3CC3)nc2CC1	2.59
CCNc1nnc(SCc2nnc(C(C)(C)C)o2)s1	-7.93
OCC1(O)CCCN(Cc2ccccc2OCCc2ccccc2)CC1 (stereo unspecified)	52.6
CNc1cc(N2CCCC2CNCc2ccco2)ncn1 (stereo unspecified)	59.8
O=C(CN1CC(c2ccccc2)CC1=O)NCc1cc2n(n1)CCNC2 (stereo unspecified)	17.3
O=C(N1CCOCC1)N1C[C@H]2CN(Cc3nccs3)C[C@H]2C1	34.6
CCCc1ccc(S(=O)(=O)NC(=O)CCc2cscn2)cc1	16.2
CN(C)C(=O)c1nnn(-c2ccc(Br)cc2)n1	28.4
COC(=O)c1ccc2c(-c3ccnc(N[C@@H](C)CO)n3)c[nH]c2c1	18.9
COC[C@@H]1CCC[C@@]12CN(Cc1ccco1)CCO2	-0.813
O=C(C1COCCO1)N1CCN(CC(F)(F)F)c2ccccc21 (stereo unspecified)	-8.22
Cc1noc([C@@H]2C[C@H]3OCC[C@H]3N(Cc3ccoc3)C2)n1	15.9
CSc1[nH]nc(NC(=O)c2cccs2)c1C#N	24.2
O=C(Cc1ccc2c(c1)OCC2)Nc1nn[nH]n1	23.1
Cc1ccccc1OC1(C(=O)O)CCN(C(=O)CCc2ccco2)CC1	39.3
COc1cccc(C(O)CN2CCN(C(=O)CCC(C)C)CC2)c1 (stereo unspecified)	55.4
CCN1CCN(C(=O)c2cc(C(F)(F)F)n[nH]2)[C@H]2CS(=O)(=O)C[C@H]21	33.7
c1snnc1CN1C[C@H]2CCC[C@@H](CN3CCOCC3)[C@H]2C1	-41.8
CCc1nc(CCNC(=O)Nc2ccc(C(=O)NC)cc2)cs1	57.7
Cc1ccc(CN(Cc2ccccn2)C(=O)[C@H]2CC[C@@H](N)C2)s1	60.8
COc1ccc(F)c(NCc2ccc(C(=O)N(C)C)[nH]2)c1	-22.6
CC1(c2[nH]ncc2C(N)=O)CCN(S(=O)(=O)c2ccccc2)CC1	11.1
CCN(Cc1cccs1)C(=O)c1ccc(=O)n(C)c1	28.7
Cc1nn(C)c2ncc(C(=O)N3CCNC(=O)C3)cc12	1.86

SMILES	INHIBITION [%]
CN(C)CC1(O)CCCN(C(=O)Cn2ccc3ccccc32)CC1 (stereo unspecified)	89.9
O=C(c1ccc(N2CCCC2)nc1)N1CCCC(c2nccs2)C1 (stereo unspecified)	17.2
Cn1cnc(S(=O)(=O)N2CCCC2c2cnccn2)c1 (stereo unspecified)	22
Cn1ccc2c(C(=O)N3CCCC3c3noc(C4CC4)n3)cccc21 (stereo unspecified)	19.2
NC(=O)NC(=O)CCSCc1coc(-c2ccc(F)cc2)n1	67.8
Cc1ccc2cc(C3(O)CCN(C)CC3)ccc2n1	-12.1
CC(=O)N1CCN(C(=O)CN2CCCC2c2c(C)nn(C)c2C)CC1 (stereo unspecified)	50.1
NC(=O)CCn1cc(CNCc2csc(N)n2)c2ccccc21	60.9
Cn1ccnc1N1CCN(C(=O)Cc2ccccc2)CC1	34.2
CN1CCN(C(=O)Cc2cccc(F)c2)Cc2cccnc21	-3.19
Cc1c(C)n(CC(O)CN2CCCCCC2)c2c(Cl)cccc12 (stereo unspecified)	-48.6
Cc1ccc(CNCc2cccc3cccnc23)c(OC2CCOC2)c1 (stereo unspecified)	-62.1
O=C(NC1CC1)C1CCN(c2cccc(C(F)(F)F)n2)CC1	86.8
c1ccn2c(C3CCCN(c4ncnc5c4CCNC5)C3)nnc2c1 (stereo unspecified)	-20.8
Cc1ccc(S(=O)(=O)N2CCN(CCCO)CC2)s1	30.1
COc1ccccc1CN(CC1CCCO1)C(=O)c1scnc1C (stereo unspecified)	-9.08
OCC1CCCN1c1cc(NCCNc2ccccn2)ncn1 (stereo unspecified)	7.12
O=S(=O)(c1ccccc1)N1C[C@@H]2CCCCN(Cc3cccs3)[C@@H]2C1	11.8
O=C(NC1CCCC1)N1CCCCC1c1nc(C2CC2)no1 (stereo unspecified)	38.6
CSc1ccc(C)c(C(=O)N2CCCC(n3cncn3)C2)c1 (stereo unspecified)	-10.1
OCCNC1CSCCc2ccccc21 (stereo unspecified)	-56.6
O=C(c1cc(C2CC2)no1)N1C[C@@H]2CC[C@H]1CN(Cc1ccccn1)C2	5.87
COc1ccc(CCC2CCCCN2)cc1 (stereo unspecified)	49.6
